PubChem BioAssay (NCATS)
Inconclusive results are not listed. Active and inactive are the calls of the source. Calls follow the shape of the dose curve; as a rule, active = well fitted inhibition curve with a large enough effect; inconclusive = small, poorly fitted or top-dose-only effect; inactive = flat fitted curve, though single readings scatter.

How the values were obtained:
PC49 = assay: qHTS profiling for inhibitors of Plasmodium falciparum proliferation (AID 504749);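 also: 0% = DMSO vehicle and full inhibition = artemisinin control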; details: P. falciparum in erythrocytes, SYBR Green DNA, 72 h; series mostly up to 28.7 µM
Summary of the method: (§1)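 Readout was DNA-dye fluorescence from lysed cultures, ex 485/em 535 nm. Parasitized red cells had grown 72 h with compound; data scaled between 0.29 uM artemisinin and DMSO wells and corrected using vehicle-only plates.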

SC27B = assay: as above; details: P. falciparum in erythrocytes, SYBR Green DNA, 72 h; series mostly up to 28.7 µM
Summary of the method: as §1

TAB109 = assay: as above; details: P. falciparum in erythrocytes, SYBR Green DNA, 72 h; series mostly up to 28.7 µM
Summary of the method: as §1

TAB113 = assay: as above; details: P. falciparum in erythrocytes, SYBR Green DNA, 72 h; series mostly up to 28.7 µM
Summary of the method: as §1

TAB165 = assay: as above; details: P. falciparum in erythrocytes, SYBR Green DNA, 72 h; series mostly up to 28.7 µM
Summary of the method: as §1

W2 = assay: as above; details: P. falciparum in erythrocytes, SYBR Green DNA, 72 h; series mostly up to 28.7 µM
Summary of the method: as §1

CRL-7250 = normal cell line; assay: Cytotoxic Profiling of Annotated Libraries Using Quantitative High-Throughput Screening (AID 1296008); details: Five cell lines viability, CellTiter-Glo ATP luminescence, 48-72 h; active compounds read low; as to max response: % is scaled to controls: 0 for no effect and ±100 for the full control effect
Summary of the method: (§2)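 Cells exposed to compounds for 48 or 72 hr at 37 degrees Celsius. Viability read as ATP-coupled luminescence with CellTiter-Glo after 10 min at room temperature.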

HEK293 = assay: as above; details: Five cell lines viability, CellTiter-Glo ATP luminescence, 48-72 h; active compounds read low
Summary of the method: as §2

HaCat = assay: as above; details: Five cell lines viability, CellTiter-Glo ATP luminescence, 48-72 h; active compounds read low
Summary of the method: as §2

KB-3-1 = assay: as above; details: Five cell lines viability, CellTiter-Glo ATP luminescence, 48-72 h, active compounds read low
Summary of the method: as §2
Also: nearly all actives have a fitted effect of over 60% in size.

NS(=O)(=O)c1ccc(NC(=O)CCC(=O)O)cc1
inactive: Potency (PC49) | Potency (SC27B) | Potency (TAB109) | Potency (TAB113) | Potency (TAB165) | Potency (W2) | max response (CRL-7250) -4.29% | max response (HEK293) -0.661% | outcome (HaCat) | max response (KB-3-1) -4.48%

CCCCC1(COC(=O)CCC(=O)O)C(=O)N(c2ccccc2)N(c2ccccc2)C1=O
inactive: Potency (PC49) | Potency (SC27B) | Potency (TAB109) | Potency (TAB113) | Potency (TAB165) | Potency (W2) | outcome (CRL-7250) | max response (HEK293) -6.41% | max response (HaCat) -4.26% | max response (KB-3-1) 2.02%

Cc1c(C(=O)NCCO)[n+](=O)c2ccccc2n1[O-]
inactive: Potency (PC49) | Potency (SC27B) | Potency (TAB109) | Potency (TAB113) | Potency (TAB165) | Potency (W2) | outcome (CRL-7250) | max response (HEK293) 0.33% | outcome (HaCat) | max response (KB-3-1) -16.8%

CC(CSC(=O)c1ccccc1)C(=O)N1C[C@@H](Sc2ccccc2)C[C@H]1C(=O)O (stereo not given in full)
inactive: Potency (PC49) | Potency (SC27B) | Potency (TAB109) | Potency (TAB113) | Potency (TAB165) | Potency (W2) | max response (CRL-7250) -5.72% | outcome (HEK293) | outcome (HaCat) | max response (KB-3-1) -11.1%

CC(=O)Oc1cccc(C)c1
inactive: Potency (PC49) | Potency (SC27B) | Potency (TAB109) | Potency (TAB113) | Potency (TAB165) | Potency (W2) | max response (CRL-7250) 2.1% | max response (HEK293) -2.07% | outcome (HaCat) | max response (KB-3-1) -6.53%

O=C(O)Cc1cn(-c2ccccc2)nc1-c1ccc(Cl)cc1
inactive: Potency (PC49) | Potency (SC27B) | Potency (TAB109) | Potency (TAB113) | Potency (TAB165) | Potency (W2) | max response (CRL-7250) 3.22% | outcome (HEK293) | max response (HaCat) -24% | max response (KB-3-1) 2.82%

CC(O)CCCCn1c(=O)c2c(ncn2C)n(C)c1=O (stereo not given)
inactive: Potency (PC49) | Potency (SC27B) | Potency (TAB109) | Potency (TAB113) | Potency (TAB165) | Potency (W2) | max response (CRL-7250) 2.98% | max response (HEK293) 0.321% | max response (HaCat) -6.07% | max response (KB-3-1) -8.11%

CCS(=O)(=O)CCn1c([N+](=O)[O-])cnc1C
inactive: Potency (PC49) | Potency (SC27B) | Potency (TAB109) | Potency (TAB113) | Potency (TAB165) | Potency (W2) | outcome (CRL-7250) | max response (HEK293) 1.79% | outcome (HaCat) | max response (KB-3-1) -0.735%

CC(C)=CCC/C(C)=C/CO
inactive: Potency (PC49) | Potency (SC27B) | Potency (TAB109) | Potency (TAB113) | Potency (TAB165) | Potency (W2) | outcome (CRL-7250) | outcome (HEK293) | max response (HaCat) -2.14% | max response (KB-3-1) 8.27%

Cc1onc(-c2ccccc2)c1-c1ccc(S(N)(=O)=O)cc1
inactive: Potency (PC49) | Potency (SC27B) | Potency (TAB109) | Potency (TAB113) | Potency (TAB165) | Potency (W2) | outcome (CRL-7250) | max response (HEK293) -13.2% | outcome (HaCat) | max response (KB-3-1) 6.03%

O=c1[nH]cnc2nc[nH]c12
inactive: Potency (PC49) | Potency (SC27B) | Potency (TAB109) | Potency (TAB113) | Potency (TAB165) | Potency (W2) | max response (CRL-7250) -2.48% | max response (HEK293) -1.3% | outcome (HaCat) | max response (KB-3-1) -17.5%

CN1CCN(C(=O)C2CCCCC2)CC1
inactive: Potency (PC49) | Potency (SC27B) | Potency (TAB109) | Potency (TAB113) | Potency (TAB165) | Potency (W2) | outcome (CRL-7250) | max response (HEK293) -2.32% | outcome (HaCat) | max response (KB-3-1) -4.36%

CN1C(C)(C)CCCC1(C)C
inactive: Potency (PC49) | Potency (SC27B) | Potency (TAB109) | Potency (TAB113) | Potency (TAB165) | Potency (W2) | max response (CRL-7250) -19.2% | max response (HEK293) -21.6% | outcome (HaCat) | max response (KB-3-1) 7.25%

Nc1ncnc(Nc2ccccc2)n1
inactive: Potency (PC49) | Potency (SC27B) | Potency (TAB109) | Potency (TAB113) | Potency (TAB165) | Potency (W2) | max response (CRL-7250) -1.48% | max response (HEK293) -7.91% | max response (HaCat) 0.531% | max response (KB-3-1) 3.24%

OC[C@@H](O)[C@@H](O)[C@H](O)[C@H](O)CO
inactive: Potency (PC49) | Potency (SC27B) | Potency (TAB109) | Potency (TAB113) | Potency (TAB165) | Potency (W2) | max response (CRL-7250) -5.84% | outcome (HEK293) | max response (HaCat) 0.927% | max response (KB-3-1) 5.16%

COc1ccc(Cc2cnc(N)nc2N)cc1OC
inactive: Potency (PC49) | Potency (SC27B) | Potency (TAB109) | Potency (TAB113) | Potency (TAB165) | Potency (W2) | max response (CRL-7250) -8.49% | max response (HEK293) 2.64% | outcome (HaCat) | max response (KB-3-1) -1.92%

O=C(CN1CCNCC1)NC1CCCCC1
inactive: Potency (PC49) | Potency (SC27B) | Potency (TAB109) | Potency (TAB113) | Potency (TAB165) | Potency (W2) | max response (CRL-7250) -5.07% | max response (HEK293) -4.92% | max response (HaCat) 0.716% | max response (KB-3-1) 2.43%
